In PubChem BioAssay:
Calls of active or inactive are those of the source. Unless noted, the rule behind the calls is not given here.

What was measured:
[1] = tested on: XIP peptide (Xip251-270) binding; assay: XIP fragment 251-270 binding compounds – biochemical, small-molecule microarray, fluorescence 635/667 nm, 0.1 µg/mL protein, primary screen (AID 1182); conditions: fluorescent protein binding, 635 nm, higher = more signal, called active from +8 up or from −8 down
XIP peptide (Xip251-270) = assay: compounds binding XIP fragment 251-270 – biochemical, small-molecule microarray, fluorescence 635/667 nm, 0.5 µg/mL protein, primary screen (AID 1183); conditions: fluorescence 635 nm, higher = more signal
[2] = blood-stage malaria parasite viability loss – strain 3D7, DAPI fluorescence, 100 nL, primary screen (AID 1184);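 note: parasites grown inside human red blood cells in medium with human serum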; conditions: P. falciparum 3D7 growth, 3 d, higher = more signal
[3] = target: Homeobox protein Hox-A13 (Mus musculus) (UniProt Q62424); assay: disruptors of Hoxa13 oligonucleotide interaction – biochemical, fluorescence polarization, labeled oligonucleotide, primary screen (AID 1185); conditions: Hoxa13:DNA binding, 15 min, higher = more signal, called active from +8 up or from −8 down
[4] = blockers of DNA damage checkpoint Chk1 activation – imaging, HeLa, hydroxyurea, phospho-Chk1 antibody, percent positive cells, primary screen (AID 1186); conditions: hydroxyurea-induced phospho-Chk1 immunofluorescence imaging, higher = more signal
[5] = blockers of DNA damage checkpoint Chk1 activation – imaging, HeLa, hydroxyurea, phospho-Chk1 nuclear intensity, primary screen (AID 1187); conditions: hydroxyurea-induced phospho-Chk1 immunofluorescence imaging, higher = more signal

Sequence of Homeobox protein Hox-A13 (Mus musculus) (Q62424 whole entry, looked up): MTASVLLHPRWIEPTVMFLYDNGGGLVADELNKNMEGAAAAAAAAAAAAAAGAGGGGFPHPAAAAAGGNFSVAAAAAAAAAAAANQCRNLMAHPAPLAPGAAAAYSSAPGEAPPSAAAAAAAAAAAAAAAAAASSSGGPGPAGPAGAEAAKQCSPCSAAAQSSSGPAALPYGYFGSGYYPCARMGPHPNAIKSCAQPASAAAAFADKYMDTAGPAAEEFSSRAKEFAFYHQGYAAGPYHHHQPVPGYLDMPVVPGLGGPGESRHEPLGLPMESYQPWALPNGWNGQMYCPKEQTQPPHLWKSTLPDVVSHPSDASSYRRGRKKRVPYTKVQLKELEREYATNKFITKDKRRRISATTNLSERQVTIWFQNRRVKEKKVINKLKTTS

With `O=C(C=C(CC(O)c1cccc(Cl)c1)OCCF)OCCF` (stereo not drawn) the composite z-score [1] was 0.0562 (inactive), the composite z-score (XIP peptide (Xip251-270)) was -1.21 and the z-score [2] was 0.186. The z-score [3] was -1.34 (inactive), the z-score [4] was -0.608 (inactive) and the z-score [5] was -0.48 (inactive).
With `NC(=O)NCC#Cc1ccc2c(c1)[C@]1(C(=O)N2)[C@H](c2ccc(O)cc2)N2[C@H](c3ccccc3)[C@H](c3ccccc3)OC(=O)[C@H]2[C@@H]1C(N)=O` the composite z-score [1] was -0.0765 (inactive), the composite z-score (XIP peptide (Xip251-270)) was 0.603 and the z-score [2] was 0.637. The z-score [3] was -4.21 (inactive), the z-score [4] was -0.681 (inactive) and the z-score [5] was -0.878 (inactive).
For `COC(=O)[C@@]1(Cc2ccccc2)[C@H]2c3cc(C(=O)N4CCCC4)n(Cc4ccccc4)c3C[C@H]2CN1C(=O)c1ccccc1`, the composite z-score [1] was 3.1 (inactive), the composite z-score (XIP peptide (Xip251-270)) was -0.179 and the z-score [2] was -1.12. For the same compound, the z-score [3] was -4.13 (inactive), the z-score [4] was 0.234 (inactive) and the z-score [5] was 0.167 (inactive).
With `C[C@H]1NC(=O)C([C@@H](C)OCc2ccccc2)NC(=O)[C@@]23C(=O)N[C@@H](Cc4ccccc4)C2[C@H](C)[C@@]2(C)O[C@H]2C3/C=C/CC/C=C/CNC1=O` (stereo partly drawn) the composite z-score [1] was 0.249 (inactive), the composite z-score (XIP peptide (Xip251-270)) was -0.764 and the z-score [2] was -2.74. The z-score [3] was -6.35 (inactive), the z-score [4] was -0.295 (inactive) and the z-score [5] was 0.3 (inactive).
With `COc1ccc([Si](C)(C)[C@@H]2[C@@H](CC(=O)N(CCO)Cc3ccccc3)O[C@]3(C(=O)N(C)c4c(Br)cc(C)cc43)[C@H]2C)cc1` the composite z-score [1] was 0.48 (inactive), the composite z-score (XIP peptide (Xip251-270)) was 0.373 and the z-score [2] was -1.48. The z-score [3] was -6.47 (inactive), the z-score [4] was -0.743 (inactive) and the z-score [5] was -1.69 (inactive).
With `CN(C)CCCN1C(=O)[C@@]2(Cc3ccccc31)c1ccccc1C(=O)N(Cc1ccccc1)[C@H]2c1ccc(CO)cc1` the composite z-score [1] was 0.0022 (inactive), the composite z-score (XIP peptide (Xip251-270)) was 0.324 and the z-score [2] was -1.47. The z-score [3] was 1.06 (inactive), the z-score [4] was -0.384 (inactive) and the z-score [5] was -0.682 (inactive).
In the case of `COc1ccc(CCNC(=O)[C@@H]2c3ccccc3C(=O)N(Cc3ccccc3C(F)(F)F)[C@H]2c2ccc(CO)cc2)cc1`, the composite z-score [1] is reported as -0.251 (inactive), the composite z-score (XIP peptide (Xip251-270)) is reported as 0.766 and the z-score [2] is reported as -0.756. For the same compound, the z-score [3] was -3.85 (inactive), the z-score [4] was 0.239 (inactive) and the z-score [5] was 0.61 (inactive).
For `COC(=O)C(CC#Cc1ccc2c(c1)[C@]1(C(=O)N2)[C@H](C(=O)N2CCc3cc(OC)c(OC)cc3C2)[C@H]2C(=O)O[C@H](c3ccccc3)[C@H](c3ccccc3)N2[C@@H]1c1ccc(OCCO)cc1)C(=O)OC`, the composite z-score [1] was 0.916 (inactive), the composite z-score (XIP peptide (Xip251-270)) was 0.761 and the z-score [2] was -1.76. The z-score [3] was -10.5 (active), the z-score [4] was -0.197 (inactive) and the z-score [5] was 0.277 (inactive).
